# From PubChem
# Myeloid diff 2: myeloid differentiation induction; ER-HoxA9 myeloid progenitors, lysozyme-GFP differentiation, flow cytometry; calls only at 10 µM; hit rate 1% among 360,000; AID 624256;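 active means normalized GFP-positive differentiation at or above the plate's own cutoff, the solvent-only control mean plus 3 SD; inconclusive means no clear call, values can overlap the other calls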;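 further: cells exposed to compound for four days before flow analysis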
# FAS-TE inh: blocks the thioesterase domain of human fatty acid synthase | P49327 | recombinant FAS-TE, OMFH fluorogenic substrate, fluorescence endpoint | inhibition, % at 15 µM | hit rate 0.67% among 360,000;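 active means compounds whose normalised, plate-corrected inhibition of enzyme fluorescence in the single-dose primary screen is 50% or more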;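 further: 0% = DMSO with enzyme and 100% = substrate without enzyme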
# NR3A LBD binder: modulators (binders) of human NR3A ligand-binding domain; NR3A LBD differential scanning fluorimetry, Tm shift; 0% = protein alone, 100% = glycine-bound protein; Tm shift relative to glycine control, % at 25 µM; hit rate 2.5% among 340,000;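 active means melting temperature shift of at least 10% of the positive control shift, at one fixed dose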
# rCAG RNA binder: binds r(CAG) RNA repeats. hit rate 1.3% among 370,000. r(CAG) RNA repeat, TO-PRO-1 dye displacement fluorescence. inhibition, % at 3 µM. AID 651821;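 active means inhibition above the plate cutoff, the mean of all test compounds on that plate plus 3 SD, cut at about 35% in these data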;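 further: 0% = DMSO alone and 100% = 100 µM mitoxantrone as full dye displacement; higher means more dye released from RNA so lower well fluorescence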
# MPTP block: inhibitors of mitochondrial permeability transition pore | isolated mouse mitochondria, Ca2+ swelling absorbance, 30 min | inhibition, % at 10 µM | hit rate 1.4% among 360,000;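 active means inhibition of 50% or more, scaled per plate between neutral and stimulator controls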;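 further: 0% = DMSO wells given calcium and 100% = 1 mM EGTA wells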
# Rh123 counter: Rhodamine 123 counter-screen of mitochondrial pore hits; hit rate 78% among 5,000; isolated mitochondria, membrane potential, Rhodamine 123 fluorescence; AID 624504; inhibition, % at 10 µM; shares compounds with MPTP block; in the data active means inhibition above about 22%;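 further: 0% = DMSO vehicle and 100% = positive control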
# rCAG bind conf: r(CAG) RNA repeat binding, confirmation; shares compounds with rCAG RNA binder; hit rate 70% among 4,300; inhibition, % at 3 µM; TO-PRO-1 dye displacement fluorescence;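 active means inhibition above a per-plate cutoff, the mean inhibition of sample wells plus 3 SD, cut at about 35% in these data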;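 further: loss of TO-PRO-1 fluorescence as compound displaces dye from 1x1 AA loop RNA; 0% = DMSO only wells and 100% = 100 µM mitoxantrone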
# dCAG dye counter: DNA CAG dye complex inhibition counter-screen. shares compounds with rCAG RNA binder. d(CAG) DNA oligo TO-PRO-1 dye displacement, fluorescence. inhibition, % at 3 µM. hit rate 94% among 4,300. AID 652068;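 active means inhibition above its plate's cutoff, the mean test-well inhibition plus 3 SD, cut at about 4.8% in these data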;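 further: 0% = DNA dye mix with DMSO and 100% = 100 µM mitoxantrone; hits displace the dye from DNA and so lower well fluorescence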
# DNA CAG DR: DNA CAG dye complex inhibition, dose response counter-screen; shares compounds with rCAG RNA binder; DNA CAG/GTC duplex TO-PRO-1 dye displacement fluorescence; IC50, µM; hit rate 20% among 250; AID 686960; in the data active means IC50 below about 10 µM
# The depositor's hits bear a star; i = inactive; ? = inconclusive; . = no result given. In the library only some 5.7% were active in any assay of this set; here they are far more common.
SMILES,Myeloid diff 2,FAS-TE inh,NR3A LBD binder,rCAG RNA binder,MPTP block,Rh123 counter,rCAG bind conf,dCAG dye counter,others
N#CC1=C(N)SC(N)=C(C#N)C1c1cccc(Oc2ccccc2)c1,i,-32.3,9.3,60.4*,88.9*,69.7*,33.8,11.5*,
COc1ccc(-n2cc(-c3ccccc3)[nH]c2=S)cc1,i,-4.6,-1.2,3.7,-0.1,.,.,.,
Cc1ccccc1/C=C1\SC(=S)N(/N=C/c2cc([N+](=O)[O-])ccc2O)C1=O,i,8.9,7.3,36.8*,79.9*,45.0*,34.4,10.5*,
COc1ccc(NS(=O)(=O)c2cccc(C(=O)NN=Cc3ccc(OC)c(O)c3)c2)cc1,i,4.6,-0.6,8.6,0.6,.,.,.,
NC(=S)NNc1ccnc2cc(Cl)ccc12,i,-4.5,0.8,2.0,-1.6,.,.,.,
OCCN1CN(c2ccccc2)C(=S)N(c2ccccc2)C1,.,.,.,0.6,.,.,.,.,
COc1ccccc1CCNC(=O)c1ccc(NC(=O)CC2SC(N3CCCCC3)=NC2=O)cc1 (centres undefined),i,-5.9,-0.2,1.6,-0.8,.,.,.,
CCOc1cc(N2CCOCC2)c(OCC)cc1NC(=O)C(NC(=O)c1c(F)cccc1F)C(C)C (centres undefined),i,-8.5,-0.3,-1.4,0.7,.,.,.,
O=C(N/N=C/c1ccccc1)c1ccc(CN2C(=O)c3cccc4cccc2c34)cc1,i,-2.1,0.2,12.4,-0.8,.,.,.,
Nc1c(C=C2C=CC(=O)C=C2)c(=O)nc2snc(SCc3ccccc3)n12,i,2.3,18.1*,51.7*,65.9*,59.3*,49.7*,16.4*,
CC(C)=CC(=O)NCc1c(Cl)cccc1-n1cccc1,i,-2.2,0.1,-4.7,0.0,.,.,.,
Cc1ccc(C)c(-c2cc(C(=O)NNC(=S)NCC(C)C)c3ccccc3n2)c1,i,1.8,12.2*,44.7*,86.6*,80.2*,67.1*,24.1*,DNA CAG DR=>29.9
Cc1ccc(S(=O)(=O)N/N=C2/CC(c3ccccc3)Oc3ccccc32)cc1[N+](=O)[O-] (centres undefined),i,43.9,24.5*,42.1*,78.3*,76.0*,76.3*,36.5*,
O=C(O)c1cccc(NC(=S)NC(NC(=O)c2ccccc2[N+](=O)[O-])C(Cl)(Cl)Cl)c1 (centres undefined),i,-5.4,-4.3,19.7,2.6,.,.,.,
CC1=NN(c2ccc(C)cc2)C(=O)/C1=C/c1ccc(-c2cc([N+](=O)[O-])ccc2O)o1,i,3.9,-0.3,56.4*,101.9*,45.9*,63.8*,33.5*,
N#CC1=C(N)SC(N)=C(C#N)C1c1c(Cl)cccc1Cl,i,-22.4,-12.3,9.8,5.9,.,.,.,
On1onc2c3cc(-c4ccccc4)nc3ccc21,i,29.2,37.1*,41.0*,100.8*,64.6*,11.5,5.0*,
NC(=O)c1ncn([C@@H]2O[C@H](CNCc3cccc4c3sc3ccccc34)[C@@H](O)[C@H]2O)n1,i,-9.4,1.7,1.5,-1.1,.,.,.,
O=S(=O)(Nc1ncnc2scc(-c3ccc(F)cc3)c12)c1cc(F)ccc1F,i,-0.3,0.6,53.8*,57.1*,74.9*,54.8*,20.3*,
CC(C)c1cc(NC(=O)CSc2nnc(-c3ccccc3F)n2C)on1,i,-4.2,-3.7,-3.0,3.3,.,.,.,
Cc1cc(NC(=O)c2cccs2)n(-c2nc3ccccc3[nH]2)n1,i,9.5,-2.5,8.9,6.3,.,.,.,
O=C(Nc1ccc(Cl)c(Cl)c1)Nc1nccs1,?,18.8,36.6*,62.0*,87.2*,68.3*,17.2,21.8*,
COc1cc(/C=C/C(=O)N2CC(C)OC(C)C2)cc(OC)c1OC (centres undefined),i,-1.9,-3.2,-0.7,1.1,.,.,.,
COc1cc2c(cc1OC)C(c1ccc(N(C)C)cc1)NCC2 (centres undefined),i,-3.0,3.5,1.7,0.5,.,.,.,
CC(C)CN(C(=O)COC(=O)CNC(=O)c1ccccc1)c1c(N)n(Cc2ccccc2)c(=O)[nH]c1=O,i,-4.7,-2.1,-2.4,1.5,.,.,.,
O=C(Nc1cccc(Cl)c1)Nc1nc(-c2ccccc2)cs1,i,-0.7,30.8*,50.0*,94.2*,83.1*,21.4,20.0*,
